Experimental data reported in PubChem BioAssay AID651820 (National Center for Advancing Translational Sciences (NCATS), 2012).
Screen size: about 340,000 compounds; about 12,000 (3.5%) were called active. Where a call stands in place of a potency, no number is given. About 18% were inconclusive and are not listed. Many of the other results were omitted from the sample, so actives are more common in it than they were. Values without a mark were called inactive. Calls come from the whole dose curve; as a rule, active = well fitted inhibition curve with a large enough effect; inconclusive = small, poorly fitted or top-dose-only effect, or another doubt; inactive = no such curve, though single readings can be large or run the other way.

Assay: qHTS Assay for Inhibitors of Hepatitis C Virus (HCV)
Details: Huh7.5.1 HCVcc-Cre infection, luciferase reporter, 44 h; series mostly up to 41.8 µM
In short: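 Whole-lifecycle infectious HCVcc-Cre system; cells 1,000/well, compound then virus (~0.5 moi) added 4 h after plating, 44 h culture. Luciferase read 15 sec following 15 min substrate incubation, room temp.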
Potency is the fitted concentration of half-maximal effect.

SMILES | Potency | activity change, negative = inhibition
CCOc1ccc(-n2c(O)c(/C=N/c3ccnn3Cc3ccncc3)c3ccccc3c2=O)cc1 | inactive | 
O=C(C[n+]1cc(Br)cc2ccccc21)c1ccc(F)cc1 | 10 µM (active) | 
CC(=O)Nc1cccc(-c2cnc3ccccc3n2)c1 | inactive | 
CCCCn1c(SCC(=O)NCCc2ccc(OC)c(OC)c2)nc2c1c(=O)n(C)c(=O)n2C | inactive | 
C=C(C)CNc1cc(S(=O)(=O)N2CCOCC2)ccc1Oc1ccccc1 | inactive | 
Cc1ccc(S(=O)(=O)N2CC(O)C[C@H]2C(=O)OCC(=O)Nc2ccc(N3CCOCC3)cc2)cc1C (stereo partly drawn) | inactive | 
O=C(c1ccc(S(=O)(=O)NCc2ccco2)cc1)N1CCN(c2ccccc2)CC1 | inactive | 
COc1ccccc1C(c1nnnn1C(C)(C)C)N1CCN(Cc2ccccc2)CC1 (stereo not drawn) | inactive | 
Cc1ccc(S(=O)(=O)N(C)c2ccc(OCC(=O)OCC(=O)N(CC#N)c3ccccc3)cc2)cc1 | inactive | 
Cc1ccc(COC(=O)CN2C(=O)NC3(CCCC3)C2=O)cc1 | inactive | 
CCC(CO)Oc1cc(NC(=O)c2cccc(F)c2)c2ncn(C(C)C)c2c1 (stereo not drawn) | 0.562 µM (active) | 
N#C/C(=C1/CCCN1)c1ccccn1 | inactive | 
N[C@@H](Cc1ccccc1)C(=O)N1CCOCC1 | inactive | 
Brc1cnc2ccccc2c1N1CCCCC1 | inactive | 
CCc1nnc(NS(=O)(=O)c2ccc(NC(=O)c3cccc(OC(F)(F)C(F)F)c3)cc2)s1 | inactive | 
CCC1CCCCN1C(=S)NC(=O)c1ccco1 (stereo not drawn) | inactive | 
O=[N+]([O-])c1ccc(N=NNc2ccc([N+](=O)[O-])cc2)cc1 | inactive | 
CCCN(C(=O)CSc1nnc(N)s1)c1c(N)n(Cc2ccccc2)c(=O)[nH]c1=O | inactive | 
CCN(CC)S(=O)(=O)c1ccc2nc(CSc3nnnn3-c3ccc(O)cc3)[nH]c2c1 | inactive | 
COc1cc(OC)cc(-c2c(-c3cccs3)c3cc(-c4ccc(OC)nc4)ccc3n2C)c1 | inactive | 
Cc1ccc(NC(=O)C(C)OC(=O)C2CC3CCCC(C2)C3=O)cc1S(=O)(=O)N1CCOCC1 (stereo not drawn) | inactive | 
COC(=O)[C@]1(C)N[C@H](CN(C)C(=O)c2ccc(C(C)(C)C)cc2)[C@@H]2C(=O)N(C)C(=O)[C@@H]21 |  | -14.2% [at 8.37 µM]
CCOc1cccc(/C=C/c2ccc3ccccc3n2)c1OC(C)=O | 11.2 µM (active) | 
CCCn1nnc2sc3c(c2c1=O)CCC(C)C3 (stereo not drawn) | inactive | 
O=C(CCl)N(Cc1cccc([N+](=O)[O-])c1)c1cccc(Cl)c1 | 3.98 µM (active) | 

SMILES | Potency | activity change, negative = inhibition
Cc1ccc(S(=O)(=O)N(Cc2cc3ccccc3[nH]c2=O)CC2CCCO2)cc1 (stereo not drawn) | inactive | 
COc1cccc(CNC(=O)c2n[nH]c3ccccc23)c1 | inactive | 
COc1ccc(CNC2CCCCC2)cc1 | inactive | 
CCCN(CC1CC1)C(=S)NC(=O)c1ccccc1Br | inactive | 
O=C(CCCO)N/N=C/c1cc(Br)ccc1O | inactive | 
CN1CCC(N(C)S(=O)(=O)c2ccc(NC(=O)c3cccc(C#N)c3)cc2)CC1 | inactive | 
Cn1c(=N)n(CC(O)c2cccs2)c2ccccc21 (stereo not drawn) | inactive | 
C=CC[C@@H](CC(=O)NCCO)C(=O)N[C@H](C)COC(=O)[C@@H](CC=C)CC(=O)OC(C)(C)C | inactive | 
CCOC(=O)c1cc(=O)c2ccc(OCc3ccccc3)cc2o1 | inactive | 
Cc1cccn2c(=O)nc(SCC(=O)NCc3ccccc3Cl)nc12 |  | 2.77% [at 8.37 µM]
O=C(CN1CCN(c2ccccn2)CC1)Nc1ccc(Br)cc1 | inactive | 
O=C(COC(=O)c1ccccc1Cl)NC1CCCCCCC1 | inactive | 
O=C(c1ccc(Cl)c(S(=O)(=O)N2CCCCCC2)c1)N1CCN(c2ccc(O)cc2)CC1 | inactive | 
CCOc1cc(N2CCOCC2)c(OCC)cc1NC(=O)C1=NN(c2cccc(C)c2)C(=O)CC1 | inactive | 
CCOC(=O)c1c(C)[nH]c2c1-c1ccccc1C(=O)C2=O | 2.51 µM (active) | 
CCc1ccc(-c2nn(-c3ccccc3C)cc2C(=O)N2CCN(C3CCS(=O)(=O)C3)CC2)cc1 (stereo not drawn) | inactive | 
Cc1c(NC(=O)C(C)Oc2cccc(Cl)c2)c(=O)n(-c2ccccc2)n1C (stereo not drawn) | inactive | 
CC(C)(C)C(=O)Nc1ccc(C(=O)N/N=C/c2ccccc2OC(=O)c2ccc(Cl)cc2Cl)cc1 | 10 µM (active) | 
NCCN1CCN2C(=O)CN(C(=O)c3ccccc3)CC12 (stereo not drawn) | inactive | 
O=C(N/N=C/c1ccc(OC(=O)c2ccccc2Cl)cc1)c1ccc(O)cc1 | inactive | 
COc1ccc(CCNC(=O)C(=O)NCC2OCCN2S(=O)(=O)c2ccc(OC)c(C)c2)cc1 (stereo not drawn) | 15.8 µM (active) | 
Cc1ccc2nc(/C(C#N)=C\c3ccc(OC(=O)c4cccs4)cc3)[nH]c2c1 | 1.78 µM (active) | 
CCCCCCCCCCCCN1[C@@H](CC(C)=O)c2cc(F)cc(F)c2S1(=O)=O | inactive | 
CC(=O)N1CCc2ccc(N)cc21 | inactive | 
NC1=NC(c2ccc([N+](=O)[O-])cc2)N(c2ccc(F)cc2)C(N)=N1 (stereo not drawn) | inactive | 

SMILES | Potency | activity change, negative = inhibition
O=C(Nc1cccc(-c2cscn2)c1)C1CCN(Cc2ccsc2)CC1 | inactive | 
Cc1cccc(-n2c(=O)c3c(C)c(C)sc3n(CC(N)=O)c2=O)c1 | inactive | 
O=C(Nc1ccon1)c1sc2ccccc2c1Cl | inactive | 
CCCCn1c(=O)c(C(C)=O)c(O)c2ccccc21 | inactive | 
CN(CC(=O)NC(=O)Nc1ccccc1F)Cc1ccccc1 | inactive | 
C/C(=N/OC(=O)c1c(-c2c(F)cccc2Cl)noc1C)c1cnccn1 | inactive | 
CCOc1ccc(Br)cc1CSC(=N)N | 11.2 µM (active) | 
CCOC(=O)c1c(C)[nH]c(C)c1S(=O)(=O)N(C)CC(=O)Nc1ccccc1C | inactive | 
CSc1ccccc1NC(=O)c1cnc2sc(C)cn2c1=O | inactive | 
Oc1ccc(Br)cc1/C=N/Nc1ccccn1 | 3.55 µM (active) | 
COc1cccc(CC(=O)Nc2nc(-c3ccc(OC)c(OC)c3)cs2)c1 | 12.6 µM (active) | 
CC(C)c1ccc(/C=C/C(=O)NCCCN2CCOCC2)cc1 | inactive | 
O=C(c1ccc(Cl)cc1)c1ccc(OCC(O)CN2CCCCC2)cc1 (stereo not drawn) | 14.1 µM (active) | 
COc1cccc(CNS(=O)(=O)c2ccc3c(c2)CC(C)N3C(=O)C2CCC2)c1 (stereo not drawn) | 6.31 µM (active) | 
O=C(NNc1c2ccccc2nc2ccccc12)c1cc2ccccc2cc1O | 2.82 µM (active) | 
CCOCCCNCc1cc(Br)ccc1OCC | inactive | 
O=C(NCCc1ccc(F)cc1)c1ccc2nccnc2c1 | inactive | 
COc1ccccc1OCC(O)CN1CCOCC1 (stereo not drawn) | inactive | 
Cc1ccc(-c2csc(NC(=O)Cc3cccs3)n2)cc1C | inactive | 
NC(=O)C1CCN(C(=O)COc2cccc3cccnc23)CC1 | inactive | 
O=C(COC(=O)c1ccc2c(c1)OCCO2)NCc1ccccc1Cl | inactive | 
C[C@]12CCC(=O)C=C1C=CC1C2CC[C@@]2(C)C1CC[C@@]21CCC(=O)O1 (stereo partly drawn) | inactive | 
COc1ccc(-c2cc(C(=O)N3CCN(c4ccc(F)cc4)CC3)no2)cc1 | 22.4 µM (active) | 
CCOc1cc(N2CCOCC2)c(OCC)cc1NC(=O)c1cc(C)nc2ccccc12 | inactive | 
CCN(Cc1cc2cc(C)ccc2[nH]c1=O)S(=O)(=O)c1ccccc1 | 11.2 µM (active) | 

SMILES | Potency | activity change, negative = inhibition
N=c1c2c(-c3ccccc3)c(-c3ccccc3)oc2ncn1Cc1ccco1 | 6.31 µM (active) | 
NC(=O)c1ccc(N2CCCC2)nc1 | inactive | 
COc1ccc(Sc2nc(-c3ccccc3)ncc2OC)cc1 | inactive | 
O=C(NC1CCCC1)C1CCN(C(=O)Nc2cccc(Cl)c2)CC1 | inactive | 
CN=C(Nc1cccc(S(=O)(=O)N2CCOCC2)c1)c1ccccc1 | inactive | 
NC(=O)C1(Nc2ccc(-c3ccccc3)cc2)CCCC1 | inactive | 
O=C(NCC1CCCCC1)NCC1CCCCC1 | inactive | 
CN(C)C(CNC(=O)c1cccc(S(=O)(=O)Nc2ccc(Br)cc2)c1)c1ccco1 (stereo not drawn) | inactive | 
CCCCNc1nc2c(c(=O)n(C)c(=O)n2C)n1Cc1cccc(OC)c1 | 6.31 µM (active) | 
CN(c1ccccc1)S(=O)(=O)c1ccc(C(=O)NCCc2ccccc2)cc1 | inactive | 
CC(OC(=O)c1ccccc1NCCO)C(=O)Nc1ccnn1C(C)C (stereo not drawn) | inactive | 
O=C(C(c1ccccc1)c1ccccc1)N1CCN(CC(O)COc2ccccc2)CC1 (stereo not drawn) | inactive | 
Cc1cc(Nc2ccc(N3CCOCC3)cc2)c2cccc(C)c2n1 | inactive | 
Cc1ccc(S(=O)(=O)N(C)c2ccc(OCC(=O)OCc3ccc(C#N)cc3)cc2)cc1 | inactive | 
OC(COc1ccc(F)cc1Cl)CN1CCc2ccccc2C1 (stereo not drawn) | inactive | 
CCOc1ccc(C(O)Cc2nc3ccccc3n2C)cc1 (stereo not drawn) | inactive | 
Cc1ccc2nc(S(=O)(=O)O)[nH]c2c1 | inactive | 
CC(=O)Nc1ccc(S(=O)(=O)Oc2ccc(Br)cc2C(=S)N2CCOCC2)cc1 | inactive | 
O=C1C[C@@H]2c3c(cccc3CN1Cc1ccccc1)C[C@@H](O)[C@H]2O | inactive | 
CCCCn1c(N)c(N(CC(C)C)C(=O)CSc2ccc([N+](=O)[O-])cc2)c(=O)[nH]c1=O | inactive | 
O=C(Nc1cc(S(=O)(=O)N2CCOCC2)ccc1N1CCOCC1)c1c(F)cccc1Cl | inactive | 
Clc1ccc2c(c1)C1=C(C(c3ccncc3)O2)C(c2ccc(Br)cc2)n2ncnc2N1 (stereo not drawn) | 12.6 µM (active) | 
Cc1cc(NC(=O)c2cc3ccccc3o2)no1 | inactive | 
